Source: PubChem (National Center for Advancing Translational Sciences (NCATS))
The list is not random: actives were taken first. Their share in the collection is about 19%.
TGFb SMAD3 inh: TGF-b pathway inhibition; HepG2 CAGA-GFP TGF-b/SMAD3 reporter, GFP fluorescence, 18 h; TGF-beta stimulated, 500 pg/mL final; Potency, µM (highest dose often 46.1 µM), hits mostly inhibitors; hit rate 1.2% among 410,000; AID 588855; note: nearly all actives have a fitted effect of over 65% in size
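Per well, imaged GFP fluorescence of HEPG2 CAGA-GFP cells gives the signal; cells get compound, then TGF-beta (500 pg/mL final), 18 h at 37 degrees C; %Activity versus -TGF-beta and +DMSO controls.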
ASM inhibitor: human S-ASM enzyme inhibition; hit rate 0.006% among 340,000; Potency, µM (titrated, usually from 57.5 µM), hits mostly inhibitors; placental ASM, HMU-PC fluorogenic substrate, 60 min
Target sequence (P17405 47-631 limits assumed): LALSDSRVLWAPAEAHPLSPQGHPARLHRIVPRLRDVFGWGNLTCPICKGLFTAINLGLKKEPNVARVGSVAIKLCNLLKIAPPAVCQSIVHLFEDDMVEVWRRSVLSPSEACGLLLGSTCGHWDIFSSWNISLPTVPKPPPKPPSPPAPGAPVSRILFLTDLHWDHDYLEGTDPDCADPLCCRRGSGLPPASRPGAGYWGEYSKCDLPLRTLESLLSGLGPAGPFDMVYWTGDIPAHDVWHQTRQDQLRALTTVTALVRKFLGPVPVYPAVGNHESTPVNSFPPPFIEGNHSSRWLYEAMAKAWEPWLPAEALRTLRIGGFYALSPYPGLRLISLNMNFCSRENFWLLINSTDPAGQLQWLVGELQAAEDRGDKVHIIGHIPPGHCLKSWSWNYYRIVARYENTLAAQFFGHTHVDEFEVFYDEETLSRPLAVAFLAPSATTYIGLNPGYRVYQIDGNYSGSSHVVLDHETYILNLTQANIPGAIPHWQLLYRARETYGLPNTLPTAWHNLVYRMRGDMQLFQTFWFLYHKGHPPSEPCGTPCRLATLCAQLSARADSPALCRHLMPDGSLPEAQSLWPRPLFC
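Steps: dispense placental human ASM, pin compound, wait 10 min at room temperature, add HMU-PC0 substrate at 9 uM final, incubate 60 min at 37 °C, add stop solution raising pH to 10, read fluorescence.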
IL-1B inflam inh: blocks inflammasome-driven IL-1 beta release; THP-1 LPS/ATP IL-1B secretion, AlphaLISA, 16 h; hits give low values; activity change, % at 57.5 µM; hit rate 4.7% among 360,000; in the data active = activity change below about -50%; inconclusive = mostly about -30% to -49%
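THP-1 cells pretreated 1 hr with compounds (up to 57.5 uM final), then stimulated with LPS (250 ng/mL final) plus ATP (1.25 mM final); secreted IL-1B measured by AlphaLISA after 16 hr, decreased signal indicating inhibition.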
HepG2 tox: counter-screen for TGF-b inhibitors: cytotoxicity in HepG2 cells. AID 588856. hit rate 0.76% among 410,000. Potency, µM (doses to about 46.1 µM), usual class: cytotoxic. HepG2 CAGA-GFP viability, ATP luminescence, 18 h
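CellTiter-Glo luminescence gave cytotoxicity after 18 hours at 37 degrees C. The cells were HepG2 CAGA-GFP in 1% FBS DMEM, stimulated with 500 pg/mL TGF-beta after compound addition. %Activity was normalised to no-cell wells (complete cell-killing) and DMSO (no toxicity), and curves were fitted and classified.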
DT40 TDP1 no CPT: qHTS for Inhibitors of human tyrosyl-DNA phosphodiesterase 1 (TDP1): qHTS in cells in absence of CPT | hit rate 15% among 420,000 | DT40 Tdp1-/- hTDP1 cells, no CPT, ATP luminescence, 48 h | AID 686978, 2013 | Potency, µM (titrated, usually from 46.2 µM), hits mostly inhibitors; note: nearly all actives have a fitted effect of over 55% in size
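Growth of hTDP1-complemented DT40 Tdp1-knockout cells is measured by ATP luminescence after at least 48 hr compound exposure at 37 °C, with DMSO substituting for the 20 nM CPT used in the parallel screen.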
TDP1 cell CPT: DT40-hTDP1 cell growth loss with CPT; Potency, µM (highest dose often 46.2 µM), most hits filed as inhibitors; chicken DT40 Tdp1-/-;hTDP1 cells + 20 nM CPT, ATP luminescence, 48 h; AID 686979; hit rate 12% among 420,000; note: nearly all actives have a fitted effect of over 55% in size
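Cell growth measured by CellTiter-Glo luminescence after a minimum 48 h, 37 C compound exposure with 20 nM CPT in Tdp1-knockout DT40 cells stably expressing hTDP1, seeded 400/well; qHTS titration format.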
A number is an active result; 0 = inactive; ? = inconclusive; - = no result shown; [ ] = remark or other dose. Unless noted, calls come from the whole dose curve; as a rule, active = well fitted curve in the direction sought with a large enough effect; inconclusive = small, poorly fitted or top-dose-only effect, or another doubt; inactive = no such curve, though single readings can be large; an effect the other way counts as inactive or inconclusive.

SMILES	TGFb SMAD3 inh	ASM inhibitor	IL-1B inflam inh	HepG2 tox	DT40 TDP1 no CPT	TDP1 cell CPT
CC(C)(CO)NC(=O)c1cnn(-c2ncc3c(n2)-c2ccccc2CC3)c1C1CC1	-	-	-	-	0	0[9.04 µM]
O=C(CCNC(=O)C1CCN(S(=O)(=O)c2ccccc2)CC1)NCc1ccc(Cl)c(Cl)c1	?	0	0	0	?	?
C[C@H]1CCCCO[C@H](CN(C)C(=O)C2CCCCC2)[C@@H](C)CN([C@@H](C)CO)C(=O)c2cc(NC(=O)NC3CCCCC3)ccc2O1	0	-	0	0	21µM	21µM
Cc1cc(OC(=O)c2ccco2)c(Sc2ccccc2[N+](=O)[O-])c(=O)o1	0	0	0	0	18µM	?
CCOC(=O)N1CCN(CC(=O)Nc2ccc(Oc3ccccc3)cc2)CC1	0	0	-64	0	?	?
COc1ccc(-c2nn(-c3ccccc3)cc2/C=N/Nc2ccc3ccccc3n2)cc1OC	?	0	0	4.5µM	4.1µM	3.3µM
Cc1ccccc1Nc1cc(=O)oc2ccccc12	0	0	0	0	21µM	12µM
Cc1c2cnn(CC(=O)N3CCN(c4ccc(F)cc4)CC3)c(=O)c2c(C)n1Cc1ccccc1F	?	-	-	0	18.4µM	20.6µM
COc1ccc(-c2[nH]c(-c3ccccc3)nc2SCC(=O)Nc2ccc3c(c2)OCO3)cc1	?	-	-	0	20.6µM	?
